Experimental data taken from PubChem BioAssay (NCATS).
Records with an inconclusive call do not appear. A call without a number means that no potency is given here. Activity calls are given as the source filed them. Calls come from the whole dose curve; as a rule, active = well fitted cell-killing curve with a large enough effect; inconclusive = small, poorly fitted or top-dose-only effect; inactive = flat fitted curve, though single readings scatter.
Potency is the fitted concentration of half-maximal effect.

Experiment: Quantitative highthroughput screen to assess conditional lethalithy of P12 Ichikawa cells grown in RPMI1640 with untreated serum (RPMI+s) (AID 1963881); note: nearly all actives have a fitted effect of over 35% in size
Details: ATP luminescence, 48 h; Potency: viability; series mostly up to 45.8 µM
Source text: Assay Provider: Jason Cantor Ph.D.
Department of Biochemistry
University of Wisconsin-Madison, Madison, WI, USA
Chemical screening studies have identified drug sensitivities across hundreds of cancer cell lines but most putative therapeutics fail to translate. Discovery and development of drug candidates in models that more accurately reflect nutrient levels in human blood is a major challenge. Here we performed high-throughput screens in conventional versus Human Plasma-Like Medium (HPLM) to identify compounds that were "missed" when screening using the artificial culture condition. Sets of conditional anticancer compounds spanned phases of clinical development and included non-oncology drugs were assessed. […] We also traced conditional phenotypes for several chemotherapeutics to availability of HPLM-specific metabolites and confirmed others for compounds whose reported targets are encoded by nonessential genes. Our findings establish generalizable strategies for exploiting conditional lethality in HPLM to reveal therapeutic candidates and mechanisms of action in cancer cells.
Described herein are the results of each viability screens against three cell lines: NOMO1 (an acute myeloid leukemia cell line); P12-Ichikawa (a T-cell acute lymphoblastic leukemia); and SEM (a B-cell ALL). Each assay was screened using 3 different cell culture media: homemade human plasma-Like medium with 10% dialyzed fetal bovine serum (HPLM+ds); RPMI1640 with 10% untreated FBS and 5mM glucose (RPMI+s); and RPMI1640 with 10% dialyzed fetal bovine serum and 5 mM glucose (RPMI+ds).
PROTOCOL TABLE (as described by Inglese J, Shamu CE and Guy RK. 2007)
SEQUENCE No. (e.g., 1, 2, 3, etc.); […] (e.g., Cells, Incubation, Reagent, etc.); VALUE and DESCRIPTION.
1; Cells; 5 uL; white, solid bottom 1536-well Greiner assay plate.
2; Compounds; 23 nL; Kalypsis pin tool (Wako USA) equipped with a 1536-well pin head to transfer to the assay plates.
3; Incubation; 48 hours; 37C incubation.
4; Reagent; 3 uL; CellTiter Glo (Promega).
5; Incubation; 5 min, room temperature
6; Detection; Luminescence, Viewlux PerkinElmer.
NOTES (numbers refer to Sequence numbers above)
1. Briefly, 5 ul of cell reagent was dispensed using a Multidrop Combi Dispenser. The NOMO1 and SEM cells were plated at 500 cells/well and the P12-Ichikawa line at 1000 cells/well.
2. After seeding the cells, 23 nL of MIPE 4.1 library compounds (in DMSO) were added to each plate using a Kalypsys 1536 Pintool dispenser. Bortezomib at final concentration of […] and DMSO were added to each plate as positive and negative controls respectively. For each screen, MIPE 4.1 compounds were added over an eleven-point concentration range […] in 3-fold dilutions.
3. Each plate was covered with a stainless steel gasketed lid to prevent evaporation and incubated for 48 hour at 37C, 95% relative humidity, and 5% CO2.
4-5. Three microliter CellTilter-GloTM luminescent substrate mix (Promega) reagent was added to the assay plate and incubated at room temperature for 5 min.
6. The luminescence signal was measured using a ViewLux (PerkinElmer) multiplate reader with a 2 second exposure time per plate. Data for each compound were normalized as percent viability such that measurements for DMSO and the empty well controls in each plate were defined as 100% and 0%, respectively.
For `C#CCN(C)[C@H](C)Cc1ccccc1`, the Potency was “inactive”. In the case of `CN1CCN(C(=O)O[C@H]2c3nccnc3C(=O)N2c2ccc(Cl)cn2)CC1`, the Potency is reported as “inactive”. In the case of `c1ccc(CCCN2CCN(CCOC(c3ccccc3)c3ccccc3)CC2)cc1`, the Potency is reported as 18700 nM (active). In the case of `C[C@]12CC[C@@H]3[C@@H](CCC4=CC(=O)CC[C@@H]43)[C@@H]1CC[C@@H]2OC(=O)CCc1ccccc1`, the Potency is reported as “inactive”. With `COC1(CS(=O)c2ccccc2)CCN(CCc2c[nH]c3ccc(F)cc23)CC1` (stereo not given) the Potency was “inactive”. In the case of `C[C@@]12OC(=O)[C@]1([C@@H](O)[C@@H]1C=CCCC1)NC(=O)[C@H]2CCCl`, the Potency is reported as 235 nM (active). For `N[C@@H](Cc1ccc(N(CCCl)CCCl)cc1)C(=O)O`, the Potency was 4690 nM (active). For `Cc1[nH]nc2ccc(-c3cncc(OC[C@@H](N)Cc4c[nH]c5ccccc45)c3)cc12`, the Potency was 1480 nM (active). For `CCCC(C)(COC(N)=O)COC(=O)NC(C)C` (stereo not given), the Potency was “inactive”. With `COc1ccc2c(c1)CN(C)CC2c1ccc(Cl)c(Cl)c1` (stereo not given) the Potency was “inactive”. With `CNC(=O)c1ccc(N2C(=S)N(c3ccc(C#N)c(C(F)(F)F)c3)C(=O)C23CCC3)cc1F` the Potency was “inactive”. For `CCOc1ccccc1-n1c(C(C)N2CCN(C(=O)COc3ccc(Cl)cc3)CC2)nc2ccccc2c1=O` (stereo not given), the Potency was 1480 nM (active). For `CC(=O)N(C)c1cccc(-c2ccnc3c(C(=O)c4cccs4)cnn23)c1`, the Potency was “inactive”. For `CCc1c(C(=O)C(N)=O)c2c(OCC(=O)O)cccc2n1Cc1ccccc1`, the Potency was “inactive”. With `CC[C@@H](C(N)=O)N1CCCC1=O` the Potency was “inactive”. With `COC(=O)[C@@H](N)CCCN=C(N)N[N+](=O)[O-]` the Potency was “inactive”. For `O=C(NCC1CCOCC1)c1cnc(Nc2ccc(Cl)cc2Cl)nc1C(F)(F)F`, the Potency was “inactive”. With `CC(C)c1cccc(C(C)C)c1O` the Potency was “inactive”. In the case of `C[C@@H]1C[C@@H]([C@H](O)CC2CC(=O)NC(=O)C2)C(=O)[C@@H](C)C1`, the Potency is reported as 264 nM (active). With `C#CC1(O)CCC2C3CCC4=CC(=O)CCC4(C)C3CCC21C` (stereo not given) the Potency was “inactive”. With `O=C(Oc1ccc([N+](=O)[O-])cc1)N1CCC(C(O)(c2ccc3c(c2)OCO3)c2ccc3c(c2)OCO3)CC1` the Potency was “inactive”. For `CCN(CC)C(=O)c1ccc(C2=CC3(CCNCC3)Oc3cccc(O)c32)cc1`, the Potency was “inactive”. For `O=c1[nH]c2ccc(Cl)cc2c(N[C@@H]2CN3CCC2CC3)c1-c1nc2ccccc2[nH]1`, the Potency was 166 nM (active). In the case of `Cc1cc(SCc2sc(-c3ccc(C(F)(F)F)c(F)c3)nc2C)ccc1OCC(=O)O`, the Potency is reported as “inactive”. With `O=C1CC[C@@]2(O)[C@H]3Cc4ccc(O)c5c4[C@@]2(CCN3CC2CC2)[C@H]1O5` the Potency was “inactive”. In the case of `CC(C)N[C@@H]1CCn2c(=O)[nH]c3cccc(c32)[C@@H]1O`, the Potency is reported as “inactive”. In the case of `O=C1C=CC[C@@H]2[C@H]3CCCN4CCC[C@@H](CN12)[C@@H]34`, the Potency is reported as “inactive”. In the case of `CCOC(=O)c1c(C(C#N)=CN)c2ccc(Cl)c(Cl)c2n1C`, the Potency is reported as “inactive”. In the case of `Cc1sc2c(c1C)C(c1ccc(Cl)cc1)=N[C@@H](CC(=O)OC(C)(C)C)c1nnc(C)n1-2`, the Potency is reported as 1870 nM (active). In the case of `CN1CCN(c2ccc([N+](=O)[O-])c3no[n+]([O-])c23)CC1`, the Potency is reported as “inactive”. In the case of `CC(C)[C@H]1C(=O)N[C@H](CO)Cc2c[nH]c3cccc(c23)N1C`, the Potency is reported as 372 nM (active). With `COCC1(CO)C(=O)C2CCN1CC2` (stereo not given) the Potency was 16600 nM (active). For `COC[C@H]1OC(=O)c2coc3c2[C@@]1(C)C1=C(C3=O)C2CCC(=O)[C@@]2(C)C[C@H]1OC(C)=O` (stereo not given in full), the Potency was “inactive”. In the case of `O=[N+]([O-])c1ncc[nH]1`, the Potency is reported as “inactive”. In the case of `CN(C)[C@@H]1C(=O)C(C(N)=O)=C(O)[C@@]2(O)C(=O)C3=C(O)c4c(O)cccc4[C@@](C)(O)[C@H]3C[C@@H]12`, the Potency is reported as “inactive”. With `O=P1(N(CCCl)CCCl)NCCCO1` (stereo not given) the Potency was 14800 nM (active). With `CN1C(=O)CCS(=O)(=O)C1c1ccc(Cl)cc1` (stereo not given) the Potency was “inactive”. For `C[C@@H]1[C@@H](C(=O)C[C@H]2O[C@@H]3O[C@]4(C)CC[C@@H]5[C@H](C)CC[C@@H]([C@H]2C)[C@@]35OO4)O[C@@H]2O[C@]3(C)CC[C@H]4[C@H](C)CC[C@@H]1[C@@]24OO3`, the Potency was 23500 nM (active). For `O=C1CCC[C@@H]2[C@H]3CCCN4CCC[C@@H](CN12)[C@@H]34`, the Potency was “inactive”. In the case of `NC1=NC(=O)N2CC12` (stereo not given), the Potency is reported as 5260 nM (active).
